Data reported in PubChem BioAssay.
Values joined by “and” are separate entries in the source; they are usually repeats but may differ in a detail not shown here. Identical values can stand only once. For part of these data: Measured potencies and affinities stand elsewhere. Active and inactive are the calls of the source. Unless noted, no rule for the calls is given here.

How the values were obtained:
[1] = circadian clock period modulators, cell-based, LOPAC library, luminescence reporter (AID 2774); settings: circadian reporter cells, at 7 µM, actives lie on both sides;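 also: values are relative to mean of DMSO wells on each plate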
[2] = target: 6-phosphogluconate dehydrogenase, decarboxylating (Homo sapiens) (UniProt P52209); test: 6PGD enzyme inhibitors, primary screen, biochemical, human, recombinant enzyme, NADPH absorbance (AID 1159550;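 active = at least 20% inhibition of 6-phosphogluconate dehydrogenase activity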); settings: recombinant 6PGD, NADPH absorbance 341 nm; at 10 µM; stronger effect = higher value
Sequence of 6-phosphogluconate dehydrogenase, decarboxylating (Homo sapiens) (P52209 whole entry, looked up): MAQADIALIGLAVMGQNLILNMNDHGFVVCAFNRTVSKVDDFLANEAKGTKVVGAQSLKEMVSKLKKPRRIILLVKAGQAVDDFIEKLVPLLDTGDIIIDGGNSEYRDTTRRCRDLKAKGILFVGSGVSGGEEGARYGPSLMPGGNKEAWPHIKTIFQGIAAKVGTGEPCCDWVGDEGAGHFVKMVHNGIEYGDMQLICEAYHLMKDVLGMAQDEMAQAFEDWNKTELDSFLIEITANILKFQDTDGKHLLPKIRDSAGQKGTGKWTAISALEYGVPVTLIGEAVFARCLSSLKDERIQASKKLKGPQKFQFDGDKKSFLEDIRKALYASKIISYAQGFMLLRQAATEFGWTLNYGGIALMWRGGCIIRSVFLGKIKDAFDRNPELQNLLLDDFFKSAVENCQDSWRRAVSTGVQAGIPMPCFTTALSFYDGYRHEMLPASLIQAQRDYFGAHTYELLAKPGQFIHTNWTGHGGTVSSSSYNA

[3] = differential killing of epithelial or mesenchymal cells, primary screen, imaging, PC-3E GFP, TEM4-18 mCherry, co-culture (AID 1345086;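 active = compounds killing one labelled cell type while sparing the other, by normalised counts and ratio limits, not self-fluorescent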;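 as to all read-outs here: cells exposed to compound for 72 h before imaging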;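 as to red/green cell ratio (normalised): normalised mesenchymal count divided by normalised epithelial count so high means epithelial killing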); settings: imaging cell counts, at 1 µM; for red/green cell ratio (normalised): actives lie on both sides, counts scaled to control wells, 1 = unselective
[4] = sensitizers of A549 cells to miR-34 induction, primary screen, imaging, A549 dox-inducible miR-34, nuclei and caspase counts (AID 1347080;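 active = compounds whose cell count with miR-34 switched on is under 0.7 times the count with it off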); settings: A549 miR-34 inducible, Hoechst nuclei count, 48 h
[5] = phospholipid biosynthesis inhibitors in animal cells, primary screen, cell-based, LOPAC library, screen 4 (AID 1347384); settings: phospholipid biosynthesis inhibition screen, at 10 µM
[6] = viability rescue of complex I mutant cybrids, primary screen, cell-based, galactose medium, ATP luminescence (AID 1645843;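 active = z-score of at least 1.8 in each of two replicates, scored against plate mean and spread of sample wells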;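 also: positive z means more ATP and so rescue of galactose-driven cybrid death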); settings: complex I mutant cybrid cells, 72 h, stronger effect = higher value
[7] = polyglutamine-triggered caspase-3 activation inhibitors, cell-based (AID 1583); settings: polyglutamine-induced caspase-3 activation, cell assay; stronger effect = higher value;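 tested at 10 µM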
[8] = suppressors of polyQ aggregation in yeast, 75Q-TubU reporter (AID 1593); settings: Yeast 75Q polyglutamine aggregation reporter
[9] = rescue of polyQ-huntingtin neuronal dysfunction in worms, whole organism, C. elegans mechanosensory neurons, N-terminal huntingtin (AID 1599); settings: touch response, stronger effect = higher value
[10] = inhibitors of mitochondrial cytochrome c release, biochemical, purified mitochondria (AID 1603); settings: stronger effect = lower value;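 also: mouse liver mitochondria challenged with calcium chloride; signal normalized to the plate average as 100%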
[11] = inhibitors of polyQ protein aggregation (AID 1604); settings: polyglutamine-induced protein aggregation inhibition assay; stronger effect = higher value; tested at 2.5 µM
[12] = enhancers of glutamate uptake in motor neurons, MN-1 cell line (AID 1612); settings: MN-1 motor neuron cells, stronger effect = higher value;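 also: tested at 1 µM final; 0% = mean of DMSO vehicle wells on each plate; positive means more glutamate uptake than control and negative means less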
[13] = reducers of polyQ inclusions in PC12 cells, cell-based, NGF-treated PC12, GFPQ80 (AID 1614); settings: PC12 NGF-treated GFP-polyQ80 inclusion reduction;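 also: lower means fewer inclusions and 0 means no inclusions at all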
[14] = suppressors of polyglutamine aggregation in yeast, 75Q-TubH (AID 1616); settings: S. cerevisiae 75Q-TubH polyglutamine aggregation suppression; stronger effect = higher value
[15] = liver-stage malaria parasite growth inhibition, primary screen, cell-based, HepG2, luciferase luminescence, HepG2 viability (AID 624349; in the data active = parasite load remaining mostly below about 12%, no sharp cut-off; inactive = mostly above about 10%;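 also: 100% = mean of DMSO negative control wells on the same plate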); settings: P. berghei liver stage in HepG2, luciferase luminescence, concentration not given here; parasite load remaining: stronger effect = lower value; viability: measured here: HepG2 viability without parasites
[16] = hESC survival regulators, cell-based (AID 493140); settings: human embryonic stem cell survival screen; stronger effect = higher value;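 also: cells exposed to compounds for four days before counting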
[17] = target: NAD(+) hydrolase SARM1 (Homo sapiens) (UniProt Q6SZW1); test: SARM1 TIR NADase inhibitors, cell lysate, NAD-Glo luminescence (AID 1508614;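 active = compound whose remaining NAD level is above about 45 nM, limit read from the data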;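 also: higher remaining NAD means stronger inhibition of SARM1 NADase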); settings: SAM-TIR HEK293T lysate NADase, at 1 µM, stronger effect = higher value
Sequence of NAD(+) hydrolase SARM1 (Homo sapiens) (Q6SZW1 whole entry, looked up, the tested form may be a part): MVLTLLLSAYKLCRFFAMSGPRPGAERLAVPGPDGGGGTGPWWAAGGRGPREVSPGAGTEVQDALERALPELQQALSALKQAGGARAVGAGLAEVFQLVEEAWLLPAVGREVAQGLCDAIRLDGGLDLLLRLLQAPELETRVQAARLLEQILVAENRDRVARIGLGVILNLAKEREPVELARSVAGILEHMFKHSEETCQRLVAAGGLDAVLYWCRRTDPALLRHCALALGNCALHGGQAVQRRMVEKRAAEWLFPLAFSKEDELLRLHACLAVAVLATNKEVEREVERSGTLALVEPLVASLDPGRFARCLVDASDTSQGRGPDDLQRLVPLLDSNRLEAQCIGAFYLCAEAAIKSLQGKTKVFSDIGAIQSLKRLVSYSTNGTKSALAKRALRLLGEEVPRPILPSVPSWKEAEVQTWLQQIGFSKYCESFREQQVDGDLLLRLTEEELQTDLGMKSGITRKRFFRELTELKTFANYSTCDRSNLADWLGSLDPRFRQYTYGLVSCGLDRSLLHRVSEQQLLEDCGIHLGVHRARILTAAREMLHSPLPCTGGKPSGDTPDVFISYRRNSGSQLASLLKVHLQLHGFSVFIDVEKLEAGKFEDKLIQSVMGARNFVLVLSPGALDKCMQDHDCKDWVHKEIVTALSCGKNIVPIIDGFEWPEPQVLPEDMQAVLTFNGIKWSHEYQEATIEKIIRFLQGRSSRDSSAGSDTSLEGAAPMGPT

[18] = target: Mitogen-activated protein kinase 7 (Homo sapiens) (UniProt Q13164); test: ERK5 transactivation activators in reporter cells, primary screen, cell-based, HTS (AID 1508626;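 active = luciferase signal above three times the same-plate solvent-only control wells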;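 also: luciferase driven by Gal4-ERK5 fusion binding five Gal4 sites before minimal TATA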); settings: HeLa Gal4-ERK5 transactivation, 18 h, at 5 µM, stronger effect = higher value
Sequence of Mitogen-activated protein kinase 7 (Homo sapiens) (Q13164 whole entry, looked up, the tested form may be a part): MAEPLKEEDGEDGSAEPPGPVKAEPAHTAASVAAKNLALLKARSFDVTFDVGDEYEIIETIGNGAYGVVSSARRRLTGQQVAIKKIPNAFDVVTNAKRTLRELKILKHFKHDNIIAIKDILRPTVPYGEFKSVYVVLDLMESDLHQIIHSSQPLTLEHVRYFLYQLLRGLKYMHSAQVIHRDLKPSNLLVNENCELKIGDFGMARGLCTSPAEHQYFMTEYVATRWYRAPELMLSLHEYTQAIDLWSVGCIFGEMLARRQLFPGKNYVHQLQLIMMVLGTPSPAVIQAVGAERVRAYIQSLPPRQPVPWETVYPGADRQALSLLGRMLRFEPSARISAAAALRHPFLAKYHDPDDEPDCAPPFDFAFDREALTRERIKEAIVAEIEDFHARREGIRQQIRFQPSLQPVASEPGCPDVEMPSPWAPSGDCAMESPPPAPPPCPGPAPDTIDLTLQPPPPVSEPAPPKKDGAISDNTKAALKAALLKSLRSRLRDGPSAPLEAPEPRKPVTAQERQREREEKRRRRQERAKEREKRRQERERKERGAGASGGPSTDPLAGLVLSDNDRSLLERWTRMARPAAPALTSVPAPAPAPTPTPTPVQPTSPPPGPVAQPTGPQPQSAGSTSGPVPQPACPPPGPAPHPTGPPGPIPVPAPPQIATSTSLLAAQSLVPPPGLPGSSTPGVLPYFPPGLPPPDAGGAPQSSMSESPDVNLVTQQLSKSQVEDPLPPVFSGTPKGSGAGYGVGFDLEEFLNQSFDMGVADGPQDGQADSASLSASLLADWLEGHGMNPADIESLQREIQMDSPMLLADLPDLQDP

[19] = survival rescue of mitochondrial mutant cells in low glucose, primary screen, MELAS cybrids, Rieske KO mouse fibroblasts, CellTiter-Glo (AID 1508586;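 active = mean z-score across replicates of 1.96 or higher in either the MELAS or the Rieske mutant cell line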;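 also: z relative to plate mean and SD of compound and empty wells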)
[20] = measured here: epithelial PC-3E GFP cell survival
[21] = measured here: mesenchymal TEM4-18 mCherry cell survival
[22] = stronger effect = lower value, cell number ratio, induced over uninduced
[23] = measured here: relative caspase fold change +Dox/-Dox
[24] = measured here: total cells with miR-34 induction, stronger effect = lower value
[25] = measured here: total cells without miR-34 induction
[26] = MELAS cybrid survival, CellTiter-Glo 48 h, stronger effect = higher value
[27] = Rieske KO mouse fibroblast survival, CellTiter-Glo 72 h

SMILES: NC(N)=NC(=O)c1nc(Cl)c(N2CCCCCC2)nc1N
- period change [1]: 0.165 h (inactive)
- inhibition [2]: 12.2% (inactive)
- red/green cell ratio (normalised) [3]: 0.8 (inactive)
- normalised cell number [3, 20]: 1.26
- normalised cell number [3, 21]: 1.01
- fold change [4, 22]: 1.18 (inactive)
- fold change [4, 23]: 1.04
- cell count [4, 24]: 4710
- cell count [4, 25]: 3990
- outcome [5]: inactive
- z-score [6]: -1.46 (inactive)

SMILES: CN1CCc2cccc3c2C1Cc1ccc(O)c(O)c1-3 (stereo unspecified)
- inhibition [7]: 1.43%
- score [8]: 0.79
- rescue above control [9]: 3.21
- cytochrome c release ratio [10]: 0.9
- inhibition of aggregation [11]: 85.7%
- glutamate uptake change [12]: 14%
- inclusion score [13]: 2
- aggregation suppression score [14]: 1.03
- period change [1]: 0.35 h (inactive)
- parasite load remaining [15]: 9.7% (inactive) and 18.2% (inactive)
- viability [15]: 65% and 86.9%
- inhibition [2]: -2.58% (inactive)
- red/green cell ratio (normalised) [3]: 1.13 (inactive)
- normalised cell number [3, 20]: 1.2
- normalised cell number [3, 21]: 1.36
- fold change [4, 22]: 0.965 (inactive) and 0.839 (inactive)
- fold change [4, 23]: 2.09 and 1.99
- cell count [4, 24]: 7940 and 8770
- cell count [4, 25]: 8230 and 10400
- outcome [5]: inactive
- z-score [6]: -1.52 (inactive)

SMILES: Oc1cc(O)c2c(c1)O[C@H](c1ccc(O)c(O)c1)[C@@H](O)C2
- inhibition [7]: 23.8%
- score [8]: 1.24
- rescue above control [9]: -5.75
- cytochrome c release ratio [10]: 0.5
- inhibition of aggregation [11]: 63.2%
- glutamate uptake change [12]: 14.1%
- inclusion score [13]: 2
- aggregation suppression score [14]: 1.05
- period change [1]: 0.07 h (inactive)
- survival [16]: 6.17 (inactive) and 8.75 (inactive)
- parasite load remaining [15]: 116% (inactive)
- viability [15]: 105%
- inhibition [2]: 13.7% (inactive)
- red/green cell ratio (normalised) [3]: 1.12 (inactive)
- normalised cell number [3, 20]: 1.02
- normalised cell number [3, 21]: 1.15
- fold change [4, 22]: 0.974 (inactive) and 0.863 (inactive) and 0.997 (inactive)
- fold change [4, 23]: 2.1 and 1.09 and 0.901
- cell count [4, 24]: 10300 and 8130 and 5640
- cell count [4, 25]: 10500 and 9420 and 5660
- outcome [5]: inactive
- remaining NAD [17]: 10 nM (inactive)
- luciferase signal [18]: 24 AU (inactive)
- z-score [6]: -0.355 (inactive)

SMILES: NC1(C(=O)O)CC1
- period change [1]: -0.01 h (inactive)
- inhibition [2]: -3.72% (inactive)
- red/green cell ratio (normalised) [3]: 0.8 (inactive)
- normalised cell number [3, 20]: 1.07
- normalised cell number [3, 21]: 0.86
- fold change [4, 22]: 0.945 (inactive)
- fold change [4, 23]: 1.33
- cell count [4, 24]: 9670
- cell count [4, 25]: 10200
- outcome [5]: inactive
- luciferase signal [18]: 60 AU (inactive)
- z-score [6]: 0.575 (inactive)

SMILES: NCCCS(=O)(=O)O
- inhibition [7]: -8.14%
- score [8]: 1.19
- rescue above control [9]: -7.13
- cytochrome c release ratio [10]: 1.17
- inhibition of aggregation [11]: 80.3%
- glutamate uptake change [12]: 3.02%
- inclusion score [13]: 2
- aggregation suppression score [14]: 1.7
- period change [1]: 0.415 h (inactive)
- parasite load remaining [15]: 106% (inactive)
- viability [15]: 72.2%
- inhibition [2]: 6.14% (inactive)
- red/green cell ratio (normalised) [3]: 0.83 (inactive)
- normalised cell number [3, 20]: 1.23
- normalised cell number [3, 21]: 1.02
- fold change [4, 22]: 0.922 (inactive)
- fold change [4, 23]: 2.79
- cell count [4, 24]: 6500
- cell count [4, 25]: 7050
- outcome [5]: inactive
- luciferase signal [18]: 56 AU (inactive)
- z-score [6]: 0.265 (inactive)

SMILES: NCCCCN
- inhibition [7]: -6.18%
- score [8]: 1.21
- rescue above control [9]: 9.16
- cytochrome c release ratio [10]: 0.9
- inhibition of aggregation [11]: 70.6%
- glutamate uptake change [12]: 0.99%
- inclusion score [13]: 2
- aggregation suppression score [14]: 1.37
- period change [1]: 0.01 h (inactive)
- inhibition [2]: -11.8% (inactive)
- red/green cell ratio (normalised) [3]: 1.04 (inactive)
- normalised cell number [3, 20]: 0.98
- normalised cell number [3, 21]: 1.02
- fold change [4, 22]: 1.02 (inactive)
- fold change [4, 23]: 1.7
- cell count [4, 24]: 9820
- cell count [4, 25]: 9630
- outcome [5]: inactive
- luciferase signal [18]: 44 AU (inactive)
- z-score [6]: 0.975 (inactive)

SMILES: N[C@@H](Cc1cc(I)c(Oc2ccc(O)c(I)c2)c(I)c1)C(=O)O
- survival [16]: 4.58 (inactive)
- parasite load remaining [15]: 78.5% (inactive) and 158% (inactive) and 41% (inactive)
- viability [15]: 96% and 73% and 101%
- inhibition [2]: 0.697% (inactive)
- red/green cell ratio (normalised) [3]: 1.24 (inactive)
- normalised cell number [3, 20]: 0.91
- normalised cell number [3, 21]: 1.14
- fold change [4, 22]: 0.925 (inactive) and 0.987 (inactive)
- fold change [4, 23]: 0.994 and 1.44
- cell count [4, 24]: 10000 and 11900
- cell count [4, 25]: 10800 and 12100
- z-score [19, 26]: -0.576 (inactive)
- z-score [19, 27]: -1.73
- remaining NAD [17]: 10 nM (inactive)
- luciferase signal [18]: 80 AU (inactive)

SMILES: Cc1cc(C(C)(C)CC(C)(C)C)ccc1OCCOCC[N+](C)(C)Cc1ccccc1
- inhibition [7]: -7.8%
- score [8]: -0.1
- rescue above control [9]: 0
- cytochrome c release ratio [10]: 6.77
- inhibition of aggregation [11]: 63.9%
- glutamate uptake change [12]: 10.8%
- aggregation suppression score [14]: -0.0187
- survival [16]: 0.167 (inactive)
- parasite load remaining [15]: 26.8% (inactive) and 101% (inactive) and 11.6% (inactive)
- viability [15]: 87.1% and 82% and 145%
- inhibition [2]: 18.8% (inactive)
- red/green cell ratio (normalised) [3]: 1.11 (inactive)
- normalised cell number [3, 20]: 0.89
- normalised cell number [3, 21]: 0.98
- fold change [4, 22]: 0.811 (inactive) and 0.9 (inactive)
- fold change [4, 23]: 1.18 and 1.77
- cell count [4, 24]: 1940 and 8590
- cell count [4, 25]: 2400 and 9540
- z-score [19, 26]: -1.41
- z-score [19, 27]: 2.46
- remaining NAD [17]: 10 nM (inactive)
- luciferase signal [18]: 116 AU (inactive)

SMILES: COc1c2ccoc2cc2oc(=O)ccc12
- inhibition [7]: -19.8%
- score [8]: 1.02
- rescue above control [9]: 6.75
- cytochrome c release ratio [10]: 1.07
- inhibition of aggregation [11]: 80.3%
- glutamate uptake change [12]: -26.6%
- inclusion score [13]: 2
- aggregation suppression score [14]: 0.569
- inhibition [2]: -3.29% (inactive)
- red/green cell ratio (normalised) [3]: 0.94 (inactive)
- normalised cell number [3, 20]: 1.1
- normalised cell number [3, 21]: 1.03
- fold change [4, 22]: 0.859 (inactive)
- fold change [4, 23]: 0.824
- cell count [4, 24]: 8190
- cell count [4, 25]: 9530
- z-score [19, 26]: -0.332 (inactive)
- z-score [19, 27]: -0.177
- remaining NAD [17]: 10 nM (inactive)
- luciferase signal [18]: 28 AU (inactive)

SMILES: Cc1cc(/C=C/c2ccc3cc(N(C)C)ccc3[n+]2C)c(C)n1-c1ccccc1
- inhibition [7]: 21.2%
- score [8]: -2.18
- rescue above control [9]: 0
- cytochrome c release ratio [10]: 0.75
- inhibition of aggregation [11]: -12.8%
- glutamate uptake change [12]: -15.7%
- aggregation suppression score [14]: -0.227
- parasite load remaining [15]: 0.35% (inactive) and 0.64% (inactive)
- viability [15]: 46.6% and 62.4%
- inhibition [2]: 5.46% (inactive)
- red/green cell ratio (normalised) [3]: 2.7 (active)
- normalised cell number [3, 20]: 0.4
- normalised cell number [3, 21]: 1.08
- fold change [4, 22]: 1.07 (inactive)
- fold change [4, 23]: 0.697
- cell count [4, 24]: 1790
- cell count [4, 25]: 1670
- remaining NAD [17]: 10 nM (inactive)
- luciferase signal [18]: 28 AU (inactive)
